# Most compounds without a hit are left out; they make up all but 7.7% or so of the library.
# Tb PYK inh = inhibitors of Trypanosoma brucei pyruvate kinase; Q57TT1; TbPYK enzyme, Kinase-Glo Plus ATP luminescence, 45 min; Potency, µM (top dose mostly 76.8 µM), inactives show top-dose activity, negative = inhibition, usual class: inhibitors; 410,000 tested, 0.12% active; AID 624173; also: potency is read from the fitted curve at half-maximal effect; nearly all actives have a fitted effect of over 50% in size
#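 Quantitative HTS: titrated library compounds versus trypanosomal pyruvate kinase in TEA buffer (pH 7.2) containing KCl, MgCl2, BSA and Tween-20. Reactions were initiated with ADP, 130 uM final. Kinase-Glo Plus luminescence was read after 45 min at RT.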
# HCMV inh = blocks human cytomegalovirus replication | 410,000 tested, 4.5% active | activity change, negative = inhibition, % at 57.5 µM | AID 1259415 | HFF cells, HCMV-luciferase reporter, 72 h; active compounds read low; in the data active = activity change below about -60%; inconclusive = no clear call, values can overlap the other calls; inactive = above about -39%
#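 Two compound doses tested in HFFs infected with HCMV-luciferase, MOI 1 PFU/cell, 72 h at 37C. Lysate luminescence read with OneGlo; data normalized against buffer-only and 10uM Salinomycin inhibitor controls.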
# Sm TGR block = S. mansoni TGR enzyme inhibition | AID 485364 | 360,000 tested, 3% active | purified TGR, DTNB reduction, TNB absorbance 405 nm | Potency, µM (series often up to 114 µM), for inactives: at the highest dose activity change, negative = inhibition, hits mostly inhibitors; also: potency is read from the fitted curve at half-maximal effect; nearly all actives have a fitted effect of over 60% in size
#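 First, TGR (20 nM dispensed) and NADPH were mixed with compound. Second, a 15 min room-temperature incubation followed. Third, further NADPH and then DTNB were added to start the reaction. Finally, TNB absorbance was monitored kinetically.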
# RE007 growth inh = less growth of the S. pombe RE007 Vpr strain. S. pombe RE007 Vpr strain, BacTiter-Glo ATP luminescence, 24 h. Potency, µM (titrated, usually from 92.2 µM), without a hit: at the top dose activity change, negative = less growth, hits mostly inhibitors. 360,000 tested, 0.21% active. AID 651644; active = well fitted falling curve with a large enough effect; inconclusive = small, poorly fitted or top-dose-only effect; inactive = no such curve, though single readings can be large or run the other way; also: potency is read from the fitted curve at half-maximal effect; nearly all actives have a fitted effect of over 50% in size
#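 Fission yeast strain RE007, carrying one chromosomally integrated HIV-1 vpr copy, was seeded at OD 0.01 in PMG+AL medium with 23 nL pinned compound. After 24 h at 30 °C and 99% humidity, viability was read by BacTiter-Glo luminescence.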
# FMDV antiviral = antivirals against foot and mouth disease virus; FMDV antiviral cell-based qHTS; Potency, µM (doses to about 57.9 µM), inactives show at the highest dose activity change, negative = inhibition, hits mostly inhibitors; 410,000 tested, 1.2% active; AID 1159524; calls by dose curve; tested in HEK293T cells; also: read-out not given here; potency is read from the fitted curve at half-maximal effect; nearly all actives have a fitted effect of over 45% in size
# Giardia FBPA inh = inhibitors of Giardia lamblia fructose-1,6-bisphosphate aldolase | Potency, µM (highest dose often 59.6 µM), for inactives: top-dose activity, negative = inhibition, hits mostly inhibitors | AID 2451 | A8B2U2 | purified Giardia FBPA | 290,000 tested, 0.71% active; also: potency is read from the fitted curve at half-maximal effect; nearly all actives have a fitted effect of over 55% in size
# Target sequence (A8B2U2 whole entry, looked up): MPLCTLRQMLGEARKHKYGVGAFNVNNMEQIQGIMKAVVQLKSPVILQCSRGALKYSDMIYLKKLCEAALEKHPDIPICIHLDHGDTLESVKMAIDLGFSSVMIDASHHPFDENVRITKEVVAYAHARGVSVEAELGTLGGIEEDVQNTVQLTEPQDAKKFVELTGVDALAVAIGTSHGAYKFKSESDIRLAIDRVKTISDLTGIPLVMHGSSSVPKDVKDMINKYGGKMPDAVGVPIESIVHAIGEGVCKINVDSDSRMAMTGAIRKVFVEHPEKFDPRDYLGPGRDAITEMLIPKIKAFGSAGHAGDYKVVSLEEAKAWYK
#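 40 nM FBPA preincubated 10 min at RT with compound (up to 57.5 uM final), then substrate plus GAPDH/TPI/NAD/arsenate coupling and diaphorase/resazurin added. Fluorescence read after 20 min at RT, 525/598 nm.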
# * = called active by the depositor; ? = inconclusive; . = no result given; [ ] = dose if it differs, or a comment. Unless noted, calls follow the shape of the dose curve; as a rule, active = well fitted curve in the direction sought with a large enough effect; inconclusive = small, poorly fitted or top-dose-only effect, or another doubt; inactive = no such curve, though single readings can be large; an effect the other way counts as inactive or inconclusive. % is scaled to controls: 0 for no effect and ±100 for the full control effect.
SMILES,Tb PYK inh,HCMV inh,Sm TGR block,RE007 growth inh,FMDV antiviral,Giardia FBPA inh
CCOC(=O)C1=CCC(c2ccc([N+](=O)[O-])cc2)N(S(=O)(=O)c2ccc(C)cc2)C1 (stereo unspecified),.,-5.6,.,.,.,.
CC(=O)Nc1ccc(S(=O)(=O)Nc2nccc(/C=C/c3ccc(Cl)cc3)n2)cc1,-12.0%,-73.1*,8.5%,4.4%,-21.3%,5.3%
CC(=O)c1cc(NC(=O)c2ccc([N+](=O)[O-])cc2)c(=O)oc1C,-3.1%,-30.2,22.4µM*,14.1%,0.8%,-5.9%
C/C(=N\NC(=O)c1ccccc1O)c1cccc(NC(=O)c2ccccc2)c1,7.6%,289.1,7.9%,-1.1%,29.1%,-4.2%
C[C@@H]1C[C@@H](CC(=O)NCC2Cc3cccc(-c4ccncc4)c3O2)NC(=S)N1 (stereo partly specified),.,.,.,.,8.0%,.
O=C(Cc1ccc(F)cc1)NC(Cc1c[nH]c2ccccc12)C(=O)O (stereo unspecified),27.5%,-62.3*,1.2%,17.5%,17.2%,-5.9%
Cc1cc(C)c(-c2csc(NC(=O)/C=C/c3cccs3)n2)c(C)c1,-1.7%,-100.1*,0.3%,1.1%,?,-4.1%
Cc1ccc(S(=O)(=O)N[C@H]2COC(=O)[C@@H](C)COC(=O)C/C=C\[C@H]2C)cc1,.,.,.,.,.,-0.7%[12.9 µM]
CCOC(=O)Cc1csc2nc(-c3ccccc3)cn12,.,7.8,.,.,.,.
COc1ccc2c(c1)Cc1sc(NC(=O)c3cccc(Cl)c3)nc1-2,-3.1%,-27.0,-8.7%,.,?,.
Cc1ccc(C(=O)N2N=C(c3ccc(Br)cc3)CC2c2ccccc2O)cc1 (stereo unspecified),-5.8%,-62.1*,-5.0%,1.1%,23.2%,6.4%
O=C(Nc1nc2c(F)cc(F)cc2s1)c1ccccn1,-17.5%,-99.0*,-28.6%,?,-68.4%,-4.1%
Cc1ccc(NC(=O)C2CCN(c3nc4ccccc4nc3C(F)(F)F)CC2)cc1F,0.6%,-3.4,12.4%,.,?,.
Fc1ccc(F)c(Nc2c3c(nc4ccc(Cl)cc24)CCC3)c1,3.8%,-68.6*,-0.3%,.,?,.
O=C(Nc1ccc2nc(SCC(=O)N3CCc4ccccc43)sc2c1)c1ccccc1,6.3%,41.2,-3.6%,.,8.5%,.
CN(C)c1nc2c(N)ncnc2n1[C@H]1O[C@@H](CO)[C@H](O)[C@@H]1O,3.7%,-69.7*,-5.1%,3.5%,5.4%,4.9%
C=CCn1c(Cc2c[nH]c3ccccc23)nnc1SCC(=O)NCc1ccccc1,.,.,-1.4%,-7.9%[3.69 µM],9.5%,1.0%
Cc1ccc2cc(C3CC(c4ccco4)=NN3C(=O)CCCC(=O)O)c(Cl)nc2c1 (stereo unspecified),-21.4%,?,?,-16.2%,-7.2%,-2.2%
CN(C)c1nc(N)nc(/C(C#N)=C/C2CC3C=CC2C3)n1 (stereo unspecified),-4.2%,47.5,39.8µM*,-0.2%,-6.3%,?
O=C(NCCn1cc(SCc2ccc(F)cc2)c2ccccc21)c1ccccc1F,0.9%,.,-6.7%,-1.4%,28.2µM*,-20.4%
Cc1cccc2nc(=S)n(C(=O)c3ccco3)n12,-20.1%,60.4,22.4µM*,-22.5%,102.0%,0.3%
C=CCn1c(Cc2c(C)[nH]c3ccccc23)nnc1SCC(=O)NCc1ccc(F)cc1,-19.9%,7.3,31.6µM*,2.6%,-27.6%,0.3%
CCOc1ccc2nc(CN3CCN(Cc4ccccc4OCC)C(CCO)C3)ccc2c1 (stereo unspecified),4.4%,7.5,?,-5.0%,-18.6%,-26.7%
O=C(O)/C=C/C(=O)NNC(=O)c1ccccc1Br,-14.6%,-2.5,3.55µM*,0.5%,29.1%,-3.0%
COc1cc(-c2nnc(COc3ccc4ccccc4c3)o2)cc(OC)c1OC,0.3%,-107.4*,7.9%,16.9%,0.0%,0.0%
NS(=O)(=O)c1ccc(CCNC(=O)CN2CCC(Cc3ccccc3)CC2)cc1,0.3%,-76.1*,-8.7%,4.1%,-30.1%,-1.0%
Cc1ccc(N2CCN(S(=O)(=O)N3CCCCC3)CC2)cc1C,7.2%,-69.3*,0.0%,2.5%,-10.5%,6.3%

# From PubChem BioAssay
